In PubChem BioAssay AID463218 (Sanford-Burnham Center for Chemical Genomics, 2010):
Out of some 4,400 compounds screened, about 3,700 (84%) were called active. The set was probably picked from earlier hits. Only a sample is shown. A number with no mark means an inactive call.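 How the source made its calls: active means inhibition above about 39% in either of two replicate wells at 20 µM (limit read from the data); inactive means the rest.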

Assay: tim23-1 mutant yeast growth inhibitors, confirmation, luminescence, single concentration (AID 463218);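 further: temperature-sensitive tim23-1 mutant grown at 25 °C; 0% = DMSO wells with yeast and 100% = medium wells without yeast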
Settings: S. cerevisiae tim23-1 growth, BacTiter-Glo luminescence, 24 h; at 20 µM; hits give high values
For `Cc1cccc(C)c1NC(=O)C(Cl)C(=O)c1ccccc1` (stereo not given), the inhibition was 68.8% (active). With `COc1ccccc1-c1n[nH]c2c1[C@H](C)CC[C@H]2C(C)C` the inhibition was 61.8% (active). For `CCCCC(CC)CNC(=O)C(=O)C1C(=O)Nc2ccccc21` (stereo not given), the inhibition was 41.6% (active). With `N/C(Cc1ccc([N+](=O)[O-])cc1)=N\OC(=O)C1CCCCC1` the inhibition was 64.3% (active). Work on `CN1C(=O)/C(=N/OC(=O)c2ccccc2Br)c2ccccc21` yielded an inhibition of -64.7%. Compound `O=C(COC(=O)c1ccc(O)cc1O)c1ccc2c(c1)OCCO2` has an inhibition of 21%. In the case of `CCC(C)c1ccc(NC(=O)COC(=O)C2CCCC2)cc1` (stereo not given), the inhibition was 49.4% (active). In the case of `Oc1ccc(Br)cc1/C=N/Nc1ccccn1`, the inhibition was 65.5% (active). In the case of `CC(=O)Oc1ccc2c(c1)C(=O)c1ccccc1C2=O`, the inhibition was 68.2% (active). For `COc1cc(SC)ccc1C(=O)Nc1nc(C)cs1`, the inhibition was 57.5% (active). For `Nc1ccccc1SC(C[N+](=O)[O-])c1ccccc1` (stereo not given), the inhibition was 89.4% (active). With `O=C(/C=C/c1ccccc1)c1ccccc1O` the inhibition was 62.4% (active). With `CCN1/C(=C\c2ccc3ccccc3[n+]2CC)Sc2cc(C)ccc21` the inhibition was 64.8% (active). In the case of `C=CCNC(=O)c1ccc2c3n(nc2c1)-c1ccc(C)cc1CO3`, the inhibition was 75.2% (active). With `N#C/C(=C\c1cccnc1)C(=O)Nc1ccc(SC(F)F)cc1` the inhibition was 65.7% (active). With `Cc1ccoc1C(=O)Nc1cccc(Oc2ccccc2)c1` the inhibition was 75.2% (active). With `CCC(=O)Nc1nc(C)c(C(=O)Nc2cccc(Cl)c2)s1` the inhibition was 75.2% (active). With `COC(=O)N/N=C/c1ccc(-c2ccc(Cl)c(Cl)c2)o1` the inhibition was 43.3% (active). With `CC1CCCC(C)N1C(=O)CN1CCN(c2nc(-c3ccc(F)cc3)cs2)CC1` (stereo not given) the inhibition was 54.5% (active). In the case of `N/C(=N\OC(=O)c1cc(-c2ccccc2)nc2ccccc12)c1ccncc1`, the inhibition was 80.8% (active). For `O=C(/C=C/c1ccc(Cl)c([N+](=O)[O-])c1)c1cccnc1`, the inhibition was 73.4% (active). In the case of `O=C1Oc2ccccc2C(=O)/C1=C/c1ccccc1O`, the inhibition was 89% (active). For `CCc1ccc(C(=O)NC(=S)Nc2ccccc2N2CCOCC2)cc1`, the inhibition was 49.2% (active). Work on `CCCNc1ncnc2sc(C)c(C)c12` yielded an inhibition of 27.9%. With `O=C1Nc2ccccc2/C1=C/c1ccnc2ccccc12` the inhibition was 56.8% (active). For `O=C(CSc1cccc2cccnc12)N/N=C/c1cccnc1`, the inhibition was 62% (active). With `Cc1nn(-c2ccccc2)c(Cl)c1/C=C/C(=O)c1ccc(O)cc1` the inhibition was 43.2% (active). Work on `C/C(=N\NC(=S)NCc1ccccc1)c1ccc(Cl)cc1` yielded an inhibition of 36.7%. With `CC(=O)Oc1ccc(N(C(C)=O)S(=O)(=O)c2ccc3ccccc3c2)cc1Br` the inhibition was 52.9% (active). For `O=C(/C=C/Sc1ncn[nH]1)c1ccc(Cl)cc1`, the inhibition was 20.5%. In the case of `O=c1c2cc(Br)ccc2nc(-c2cccc(Cl)c2)n1O`, the inhibition was 60.2% (active). In the case of `Cc1ccccc1C1=N/C(=C/c2cccnc2)C(=O)O1`, the inhibition was 57% (active). In the case of `CC1CC2=C(CC1/C=N/NC(N)=S)C(C)(C)CCC2` (stereo not given), the inhibition was 43.6% (active). With `O=[N+]([O-])c1ccc(N=Cc2c(O)ccc3ccccc23)cc1` the inhibition was 61.4% (active). For `Cc1ccc(Oc2cnn(-c3ccccc3)c(=O)c2Br)cc1`, the inhibition was 39.4% (active). With `O=C1C=C(c2cccc(Cl)c2O)C[C@@H](c2ccc(F)cc2)C1` the inhibition was 51.5% (active). With `O=C(CC(O)(C(F)(F)F)C(F)(F)F)Nc1ccc(Cl)c(Cl)c1` the inhibition was 92.1% (active). Compound `O=C1CC(Sc2ncn[nH]2)C(=O)N1c1ccccc1` (stereo not given) has an inhibition of 37.8%. In the case of `COc1cc(/C=C2/C(=O)ON=C2C)ccc1OCc1cccc(F)c1`, the inhibition was 53.9% (active). For `CC(C)NC(=O)/C(C#N)=C\c1ccc(N(C)C)c(Br)c1`, the inhibition was 62.2% (active). For `O=C(Nc1cccc(F)c1)NC1CCCCCCC1`, the inhibition was 39.9% (active). `Cc1cccc(NC(=O)c2nc(S(=O)(=O)Cc3ccccc3)ncc2Cl)c1` gave an inhibition of -88.7%. With `COc1ccc2nc(NC(=O)NC3CCCCC3)sc2c1` the inhibition was 53.1% (active). For `N/C(=N\OC(=O)CCc1ccccc1)c1ccc(Cl)cc1`, the inhibition was 67.7% (active). For `CC1(C)C2CCC1(C)C(OC(=O)c1ccc(O)cc1)C2` (stereo not given), the inhibition was 58% (active). For `S=C(NCCCc1ccccc1)Nc1ccc(Br)cc1`, the inhibition was 54.3% (active). `COc1cc(/C=N/Nc2nc3ccccc3s2)ccc1O` showed an inhibition of 33.5%. In the case of `O=C1c2cccc3c([N+](=O)[O-])ccc(c23)C(=O)N1CC1CCCO1` (stereo not given), the inhibition was 86.2% (active). With `CC1(C)C=Cc2c(ccc3c2OC[C@@H](c2ccc(O)cc2O)C3)O1` the inhibition was 29.5%. With `N/C(=N\OC(=O)CC1CCCCC1)c1ccccc1` the inhibition was 53.1% (active). In the case of `O=c1c(-c2ccc3c(c2)OCCO3)c(C(F)(F)F)oc2cc(O)cc(O)c12`, the inhibition was 63.5% (active). For `COc1cc([N+](=O)[O-])ccc1NC(=O)COC(=O)CCOc1ccc(C)cc1`, the inhibition was 64.7% (active). In the case of `Oc1c(CN2CCN(c3ccc(F)cc3)CC2)cc(Cl)c2cccnc12`, the inhibition was 54.9% (active). For `O=C(NC(=S)NC1CCCCC1)c1ccc(Cl)cc1`, the inhibition was 53.2% (active). In the case of `O=c1c2ccccc2[nH]c(=S)n1CCN1CCC(=C(c2ccc(F)cc2)c2ccc(F)cc2)CC1`, the inhibition was 41.8% (active). For `Clc1ccc(C2CC(c3cccs3)n3ncnc3N2)cc1Cl` (stereo not given), the inhibition was 40.9% (active). For `CCOc1cc(/C=C2\SC(N3CCCC(C)C3)=NC2=O)ccc1O` (stereo not given), the inhibition was 43% (active). For `O=C(N/N=C\c1cc(Br)c(Br)o1)C1COc2ccccc2O1` (stereo not given), the inhibition was 31%. With `CCOc1ccccc1/C=c1\sc2nc(-c3ccco3)nn2c1=O` the inhibition was 56.6% (active). In the case of `Cc1cccc(/C(N)=N/OC(=O)c2ccccc2Cl)c1`, the inhibition was 75.3% (active). In the case of `Fc1ccccc1-c1cc2cc3c(cc2cn1)OCO3`, the inhibition was 59% (active). In the case of `O=C(N/N=C\c1cccc(Br)c1)c1ccccc1-n1cccc1`, the inhibition was 50.8% (active). With `Cc1cc(N)n2nc(-c3ccc(C(C)(C)C)cc3)cc2n1` the inhibition was 72.7% (active). With `CC(C)c1ccc(NC(=S)NC2CC3C=CC2C3)cc1` (stereo not given) the inhibition was 36.4%. In the case of `COc1ccc(C(=O)O/N=C(\N)Cc2ccc(Cl)cc2Cl)cc1OC`, the inhibition was 52.8% (active).
